Among the data in PubChem BioAssay (Tox21) are Potency and outcome values, retold here.

Assay [1] is described as follows: qHTS assay to identify aromatase inhibitors - cell viability counter screen (AID 743084).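 Also: cells stimulated with testosterone during compound exposure; nearly all actives have a fitted effect of over 55% in size.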 Also: potency is read from the fitted curve at half-maximal effect.
Assay [2] has as its target Aryl hydrocarbon receptor (Homo sapiens) (UniProt P35869). Briefly: qHTS assay to identify small molecule that activate the aryl hydrocarbon receptor (AhR) signaling pathway (AID 743085). Also: nearly all actives have a fitted effect of over 15% in size. Also: potency is read from the fitted curve at half-maximal effect.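 As to activation: HG2L7.5c1 human HepG2 liver cells with stably integrated DRE-driven firefly reporter; series mostly up to about 70 µM.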 An outline of the steps: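 Luminescence (ONE-Glo) from a dioxin-responsive-element luciferase reporter in HG2L7.5c1 HepG2 cells after 24 hr compound exposure at 37C; viability measured by CellTiter-Fluor fluorescence beforehand.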
On the technique in general: In qHTS, concentration-response curves come from the screen itself.

The nature of assay [3]: qHTS assay to identify small molecule that activate the aryl hydrocarbon receptor (AhR) signaling pathway - cell viability counter screen (AID 743086). Also: nearly all actives have a fitted effect of over 45% in size. Also: potency is read from the fitted curve at half-maximal effect. The method in brief:
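HepG2-AhR-luc (HG2L7.5c1) cells, 4000/well, treated 24 h at 37 C with compound; viability measured as CellTiter-Fluor fluorescence after 30 min in the same wells as the luciferase read.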

Assay [4] concerns the target Peroxisome proliferator-activated receptor gamma (Homo sapiens) (UniProt P37231). Briefly: qHTS assay to identify small molecule agonists of the peroxisome proliferator-activated receptor gamma (PPARg) signaling pathway (AID 743094; active = well fitted activation curve with a large enough effect in the signal ratio in the repeat runs, not every such curve was filed as active; the % refers to the signal ratio). An outline of the steps: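 Reporter activation was scored by fluorescence of cleaved LiveBLAzer B/G substrate (1 h, room temperature) in PPARg-bla HEK293H cells previously treated 17 h at 37C with DMSO-dissolved compounds.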

Assay [5] in a line: qHTS assay to identify small molecule antagonists of the peroxisome proliferator-activated receptor gamma (PPARg) signaling pathway - cell viability counter screen (AID 743194). Also: nearly all actives have a fitted effect of over 55% in size. Particulars: Potency: co-treated with 50 nM rosiglitazone unless noted. The method in brief:
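Cytotoxicity counter screen in PPARg-bla HEK293H cells, same wells as reporter assay. Compounds plus 50 nM rosiglitazone (final) for 17 h at 37 C, then viability read by CellTiter-Glo luminescence.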

Assay [6] can be described thus: qHTS assay for small molecule agonists of the antioxidant response element (ARE) signaling pathway (AID 743202; active = well fitted activation curve with a large enough effect in the signal ratio in the repeat runs, not every such curve was filed as active; the % refers to the signal ratio). An outline of the steps:
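HepG2 ARE-bla reporter line, 2,000 cells/well; 5 h preincubation 37 C/5% CO2; compound (DMSO) 16 h 37 C; B/G FRET substrate 2 h RT; fluorescence intensity.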

Assay [7] can be described thus: qHTS assay for small molecule agonists of the antioxidant response element (ARE) signaling pathway - cell viability counter screen (AID 743203; calls by dose curve; also: nearly all actives have a fitted effect of over 55% in size). An outline of the steps: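 Viability counter screen: stably transfected ARE-bla HepG2 line, 16 hrs compound exposure at 37C/5% CO2, ATP-based CellTiter-Glo luminescence measured in the reporter wells.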
The nature of assay [8]: qHTS assay for small molecule activators of the heat shock response signaling pathway - cell viability counter screen (AID 743209). Also: nearly all actives have a fitted effect of over 50% in size. Also: potency is read from the fitted curve at half-maximal effect. An outline of the steps:
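Viability of HSE-bla HeLa cells is measured with CellTiter-Glo in the wells already used for the reporter read. Compound exposure lasts 5 h at 37 C, and luminescence is read after 30 min at room temperature.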

A short description of assay [9]: qHTS assay for small molecule activators of the heat shock response signaling pathway (AID 743210; active = well fitted activation curve with a large enough effect in the signal ratio in the repeat runs, with a control signal flat, not every such curve was filed as active; the % refers to the signal ratio;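 also: HeLa cells with beta-lactamase reporter driven by heat shock elements; series mostly up to about 63 µM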). An outline of the steps:
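Beta-lactamase reporter read-out: FRET substrate fluorescence after 2.5 h at RT, following 5 h compound treatment at 37 C of HeLa cells carrying HSE-driven bla reporter; quantitative HTS format.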

The nature of assay [10]: qHTS assay to identify small molecule agonists of the peroxisome proliferator-activated receptor delta (PPARd) signaling pathway - cell viability counter screen (AID 743211). Also: nearly all actives have a fitted effect of over 55% in size. Also: potency is read from the fitted curve at half-maximal effect. An outline of the steps:
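Viability was measured as CellTiter-Glo luminescence (30 min, room temperature) in the same wells as the beta-lactamase readout. GeneBLAzer PPARd UAS-bla HEK293H cells received compound after 5 h plating and were incubated 17 h at 37 C.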

For assay [11], the target named is Peroxisome proliferator-activated receptor delta (Homo sapiens) (UniProt Q03181). Nature of the assay: qHTS assay to identify small molecule agonists of the peroxisome proliferator-activated receptor delta (PPARd) signaling pathway (AID 743212; calls by dose curve). An outline of the steps: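 Read-out: beta-lactamase FRET fluorescence after 2 h room-temperature incubation with LiveBLAzer B/G substrate. Cells were HEK293H carrying a UAS-bla reporter for PPARd, treated at 37 C with DMSO-dissolved compounds.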
Sequence of Peroxisome proliferator-activated receptor delta (Homo sapiens) (Q03181 whole entry, looked up): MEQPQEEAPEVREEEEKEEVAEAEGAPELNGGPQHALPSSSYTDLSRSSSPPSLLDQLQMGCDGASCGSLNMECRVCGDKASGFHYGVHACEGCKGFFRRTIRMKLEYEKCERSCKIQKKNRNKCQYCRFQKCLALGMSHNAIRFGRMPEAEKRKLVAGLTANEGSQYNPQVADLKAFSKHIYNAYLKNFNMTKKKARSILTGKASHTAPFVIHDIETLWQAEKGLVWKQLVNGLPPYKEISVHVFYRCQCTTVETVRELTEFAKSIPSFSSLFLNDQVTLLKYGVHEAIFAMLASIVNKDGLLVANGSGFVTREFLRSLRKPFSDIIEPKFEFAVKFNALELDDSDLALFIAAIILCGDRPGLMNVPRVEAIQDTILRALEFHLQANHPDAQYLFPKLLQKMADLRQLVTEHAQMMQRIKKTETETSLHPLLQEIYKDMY

Assay [12] in a line: qHTS assay to identify small molecule antagonists of the peroxisome proliferator-activated receptor delta (PPARd) signaling pathway - cell viability counter screen (AID 743213). Also: nearly all actives have a fitted effect of over 50% in size. An outline of the steps: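 In this counter screen, HEK293H cells carrying a UAS-beta-lactamase reporter are co-treated with test compounds and 300 nM L165041 (final) for 17 h at 37 C; cell viability is quantified by CellTiter-Glo luminescence.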

The nature of assay [13]: qHTS assay to identify small molecule agonists of the farnesoid-X-receptor (FXR) signaling pathway - cell viability counter screen (AID 743218). Also: nearly all actives have a fitted effect of over 45% in size. The method in brief: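 Viability of FXR-bla HEK 293T cells is measured by ATP-based CellTiter-Glo luminescence following 16 h compound treatment at 37 C and a prior 2 h room-temperature beta-lactamase substrate step.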
A short description of assay [14]: qHTS assay to identify small molecule antagonists of the farnesoid-X-receptor (FXR) signaling pathway - cell viability counter screen (AID 743221; active = well fitted cell-killing curve with a large enough effect in the repeat runs, not every such curve was filed as active; also: nearly all actives have a fitted effect of over 50% in size). An outline of the steps:
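Cytotoxicity counter screen run in the FXR-bla reporter wells: HEK 293T cells exposed to compound with 50 uM (final) chenodeoxycholic acid for 16 h, 37 C, then viability measured by CellTiter-Glo luminescence after 30 min, room temperature.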

Assay [15] has as its target Vitamin D3 receptor (Homo sapiens) (UniProt P11473). Nature of the assay: qHTS assay to identify small molecule agonists of the vitamin D receptor (VDR) signaling pathway (AID 743222; calls by dose curve). The method in brief:
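Fluorescence from cleaved LiveBLAzer B/G FRET substrate served as readout. VDR-bla cells had been treated 16 h at 37C with test compounds in DMSO, following a 4 h settling period, and substrate was loaded for 2 h at RT.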

For assay [16] the target is unchanged. Briefly: qHTS assay to identify small molecule antagonists of the vitamin D receptor (VDR) signaling pathway (AID 743223; active = well fitted inhibition curve with a large enough effect in the signal ratio in the repeat runs, not every such curve was filed as active; the % refers to the signal ratio). The method in brief: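 Antagonist mode: compound added to VDR-bla cells alongside agonist 1alpha,25-dihydroxyvitamin D3 (3 nM final), incubation 16 h at 37C. Read-out is LiveBLAzer FRET fluorescence, 2 h at room temperature.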
Assay [17] concerns the target Peroxisome proliferator-activated receptor delta (Homo sapiens) (UniProt Q03181). Nature of the assay: qHTS assay to identify small molecule antagonists of the peroxisome proliferator-activated receptor delta (PPARd) signaling pathway (AID 743215; active = well fitted inhibition curve with a large enough effect in the signal ratio in the repeat runs, not every such curve was filed as active; the % refers to the signal ratio;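 also: cells stimulated with agonist L165041 at 300 nM final during compound exposure; series mostly up to about 62 µM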). An outline of the steps: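 Plated HEK293H PPARd-bla cells rested 5 h at 37 C and 5% CO2. Compound, then agonist L165041 at 300 nM final, was added; 17 h at 37 C followed. Substrate loading, 2 h room temperature, fluorescence measured.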

Assay [18] has as its target Peroxisome proliferator-activated receptor gamma (Homo sapiens) (UniProt P37231). Nature of the assay: qHTS assay to identify small molecule antagonists of the peroxisome proliferator-activated receptor gamma (PPARg) signaling pathway (AID 743191; calls by dose curve; also: series mostly up to about 63 µM; nearly all actives have a fitted effect of over 30% in size). The method in brief: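 GeneBLAzer PPARg UAS-bla HEK293H cells, 5 h post-plating, exposed to compounds 17 h at 37C. LiveBLAzer B/G FRET substrate added for 1 h at room temperature; beta-lactamase reporter read by fluorescence intensity.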

Assay [19] concerns the target Bile acid receptor (Homo sapiens) (UniProt Q96RI1). Nature of the assay: qHTS assay to identify small molecule antagonists of the farnesoid-X-receptor (FXR) signaling pathway (AID 743217; active = well fitted inhibition curve with a large enough effect in the signal ratio in the repeat runs, not every such curve was filed as active; the % refers to the signal ratio). An outline of the steps: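 Screen of the Tox21 10K library in quantitative HTS format using FXR-UAS-bla HEK 293T reporter cells. Agonist chenodeoxycholic acid, 50 uM final, added with compounds; 16 h incubation at 37 °C; beta-lactamase FRET fluorescence measured.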

Assay [20] shares this target. Briefly: qHTS assay to identify small molecule agonists of the farnesoid-X-receptor (FXR) signaling pathway (AID 743220; active = well fitted activation curve with a large enough effect in the signal ratio in the repeat runs, not every such curve was filed as active; the % refers to the signal ratio). The method in brief: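 FXR-UAS-bla HEK 293T cells carrying a UAS-driven beta-lactamase reporter were plated for 5 h at 37C/5% CO2, then exposed to DMSO-dissolved Tox21 10K compounds for 16 h at 37C. A LiveBLAzer B/G FRET substrate was loaded for 2 h at room temperature before fluorescence reading.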

Values joined by “and” are separate entries in the source; they are usually repeats but may differ in a detail not shown here. Identical values can stand only once. Records with an inconclusive call do not appear. More than one record can exist for a structure, and the calls need not agree. Active and inactive are the calls of the source. Unless noted, calls follow the shape of the dose curve; as a rule, active = well fitted curve in the direction sought with a large enough effect in the repeat runs; inconclusive = weak or mixed curves; inactive = no such curve, though single readings can be large; an effect the other way counts as inactive or inconclusive.

Sequence of Bile acid receptor (Homo sapiens) (Q96RI1 whole entry, looked up): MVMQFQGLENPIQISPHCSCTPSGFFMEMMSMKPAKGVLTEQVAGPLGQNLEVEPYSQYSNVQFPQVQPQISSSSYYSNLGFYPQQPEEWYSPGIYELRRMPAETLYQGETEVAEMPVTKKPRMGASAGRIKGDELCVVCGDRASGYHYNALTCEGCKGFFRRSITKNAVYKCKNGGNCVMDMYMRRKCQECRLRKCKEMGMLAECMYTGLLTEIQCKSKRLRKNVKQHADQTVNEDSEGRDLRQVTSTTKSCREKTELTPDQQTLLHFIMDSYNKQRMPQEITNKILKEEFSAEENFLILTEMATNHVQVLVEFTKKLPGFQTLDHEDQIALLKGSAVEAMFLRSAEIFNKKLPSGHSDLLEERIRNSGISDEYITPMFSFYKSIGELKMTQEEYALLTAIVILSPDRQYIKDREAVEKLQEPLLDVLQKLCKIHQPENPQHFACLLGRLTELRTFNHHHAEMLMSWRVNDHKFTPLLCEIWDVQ
Sequence of Vitamin D3 receptor (Homo sapiens) (P11473 whole entry, looked up): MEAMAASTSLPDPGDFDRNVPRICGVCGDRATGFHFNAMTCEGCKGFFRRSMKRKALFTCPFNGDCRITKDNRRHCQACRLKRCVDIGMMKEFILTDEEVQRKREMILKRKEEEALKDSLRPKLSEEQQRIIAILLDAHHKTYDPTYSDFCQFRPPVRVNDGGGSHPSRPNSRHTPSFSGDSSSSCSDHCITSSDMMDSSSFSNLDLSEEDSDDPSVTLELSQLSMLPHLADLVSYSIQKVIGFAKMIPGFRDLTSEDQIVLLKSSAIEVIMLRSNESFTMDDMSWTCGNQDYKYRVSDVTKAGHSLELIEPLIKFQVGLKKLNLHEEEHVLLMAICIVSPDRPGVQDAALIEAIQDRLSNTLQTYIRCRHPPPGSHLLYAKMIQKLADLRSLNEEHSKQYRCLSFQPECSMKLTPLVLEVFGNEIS
Sequence of Aryl hydrocarbon receptor (Homo sapiens) (P35869 whole entry, looked up): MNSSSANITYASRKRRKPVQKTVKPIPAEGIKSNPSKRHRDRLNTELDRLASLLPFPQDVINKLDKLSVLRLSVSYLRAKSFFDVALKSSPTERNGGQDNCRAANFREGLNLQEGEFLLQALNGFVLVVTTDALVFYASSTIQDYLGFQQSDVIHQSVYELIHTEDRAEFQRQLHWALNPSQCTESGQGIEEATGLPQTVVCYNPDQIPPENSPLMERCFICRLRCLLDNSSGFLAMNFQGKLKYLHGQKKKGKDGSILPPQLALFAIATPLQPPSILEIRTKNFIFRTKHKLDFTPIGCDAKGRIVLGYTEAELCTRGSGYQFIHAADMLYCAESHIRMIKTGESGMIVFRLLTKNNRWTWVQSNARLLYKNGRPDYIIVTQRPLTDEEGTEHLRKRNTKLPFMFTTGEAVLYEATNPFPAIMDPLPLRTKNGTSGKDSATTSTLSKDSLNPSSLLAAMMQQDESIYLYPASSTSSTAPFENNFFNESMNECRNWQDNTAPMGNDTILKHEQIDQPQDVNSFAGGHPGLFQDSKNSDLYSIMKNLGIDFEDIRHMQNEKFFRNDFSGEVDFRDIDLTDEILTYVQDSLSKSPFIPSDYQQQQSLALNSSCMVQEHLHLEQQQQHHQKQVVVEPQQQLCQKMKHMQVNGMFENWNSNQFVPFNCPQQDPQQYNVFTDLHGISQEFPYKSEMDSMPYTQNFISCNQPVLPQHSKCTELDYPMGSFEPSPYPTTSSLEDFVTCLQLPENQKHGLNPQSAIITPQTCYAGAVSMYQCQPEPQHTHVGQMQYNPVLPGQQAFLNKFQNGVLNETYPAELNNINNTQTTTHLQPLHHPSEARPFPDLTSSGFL
Sequence of Peroxisome proliferator-activated receptor gamma (Homo sapiens) (P37231 whole entry, looked up): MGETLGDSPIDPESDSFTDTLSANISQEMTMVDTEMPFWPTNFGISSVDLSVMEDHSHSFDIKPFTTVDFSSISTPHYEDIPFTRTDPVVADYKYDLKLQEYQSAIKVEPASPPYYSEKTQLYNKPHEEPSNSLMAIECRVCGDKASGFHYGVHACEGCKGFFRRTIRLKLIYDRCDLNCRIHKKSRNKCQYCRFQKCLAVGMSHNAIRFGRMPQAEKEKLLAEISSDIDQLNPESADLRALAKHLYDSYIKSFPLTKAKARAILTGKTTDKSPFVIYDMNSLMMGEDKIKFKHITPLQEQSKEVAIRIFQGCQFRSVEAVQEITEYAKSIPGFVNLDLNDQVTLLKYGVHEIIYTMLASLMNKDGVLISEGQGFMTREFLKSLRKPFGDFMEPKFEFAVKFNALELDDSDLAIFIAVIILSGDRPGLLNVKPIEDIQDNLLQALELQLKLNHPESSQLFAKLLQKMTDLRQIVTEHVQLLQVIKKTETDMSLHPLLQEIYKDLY

Regarding `Cc1c(COC(=O)[C@@H]2[C@H](/C=C(\Cl)C(F)(F)F)C2(C)C)cccc1-c1ccccc1`, the Potency result in [1], in [2], in assay [3], in assay [4], in [5] and in assay [6] was “inactive” each time. The Potency result in [7], in assay [8], in assay [9], in assay [10], in assay [11] and in [12] was “inactive” each time. The Potency result in assay [13] and in assay [14] was “inactive” each time. Moreover, the compound was classed as inactive in assay [15] and in assay [16].

Regarding `Nc1ccc(Cl)c(Cl)c1`, the Potency entry in assay [1], in assay [3], in [4], in assay [5], in [6] and in assay [7] was “inactive” in each case. Besides, the Potency result in assay [8], in [9], in assay [10], in [11], in assay [12] and in assay [17] was “inactive” each time. For the same compound, the Potency result in assay [14] is “inactive”. Also, the Potency in assay [2] is 55.7 µM (active) and 61.1 µM (active). Further, the compound was called inactive in assay [15] and in assay [16].

Consider `Brc1ccc(Oc2cc(Br)c(Br)cc2Br)c(Br)c1`, for which the Potency entry in assay [1], in assay [2], in [3], in [4], in [5] and in assay [6] was “inactive” throughout. For the same compound, the Potency entry in assay [8], in assay [9], in assay [11], in assay [12], in assay [17] and in [13] was “inactive” each time. In addition, the Potency result in assay [14] is “inactive”. Further, the Potency in assay [10] is 22 µM (active). Also, the outcome in assay [15] and in [16] was inactive.

Consider `CCC(C)(C)c1ccc(O)cc1`, for which the Potency result in assay [1], in assay [2], in assay [3], in [4], in assay [18] and in [5] was “inactive” throughout. Also, the Potency entry in assay [6], in assay [7], in assay [8], in assay [9], in assay [12] and in assay [14] was “inactive” in each case. Besides, the Potency in assay [10] is 49.5 µM (active) and inactive. For the same compound, the outcome in assay [15] and in assay [16] was inactive.

As to `CC(C)NC(C)C`, the Potency entry in assay [1], in assay [2], in assay [3], in assay [4], in assay [18] and in [5] was “inactive” throughout. The Potency entry in assay [6], in [7], in [8], in assay [10], in [11] and in assay [12] was “inactive” in each case. The Potency result in assay [17], in assay [13] and in [14] was “inactive” each time. The compound was called inactive in [15] and in assay [16].

Consider `C[C@]12CCC(=O)C(O)=C1CC[C@@H]1[C@@H]2CC[C@]2(C)C(=O)CC[C@@H]12`, for which the Potency entry in assay [1], in assay [2], in [3], in assay [4], in [18] and in assay [5] was “inactive” throughout. In addition, the Potency entry in [7], in assay [8], in [9], in assay [10], in assay [12] and in assay [14] was “inactive” each time. Also, the result in assay [15] and in assay [16] was inactive.

On to `C=CCc1ccc(OC)cc1`, for which the Potency entry in [1], in assay [2], in assay [3], in assay [4], in [5] and in assay [6] was “inactive” each time. Besides, the Potency entry in assay [7], in assay [8], in assay [9], in assay [10], in [11] and in [12] was “inactive” throughout. In addition, the Potency entry in [13] and in [14] was “inactive” throughout.

Consider `c1ccc(-c2cccc(-c3ccccc3)c2)cc1`, for which the Potency entry in [1], in assay [3], in [4], in [18], in assay [5] and in [6] was “inactive” in each case. The Potency entry in assay [7], in assay [8], in [9], in [10], in [12] and in assay [14] was “inactive” throughout. Further, the Potency result in assay [2] was “inactive and 61.1 µM (active)”.

Take `CC(C)(OOC(C)(C)c1ccccc1)c1ccccc1`: the Potency result in assay [1], in assay [2], in assay [3], in [4], in [5] and in assay [6] was “inactive” each time. The Potency entry in assay [7], in assay [9], in [10], in assay [11], in assay [12] and in [17] was “inactive” each time. In addition, the Potency result in assay [19] and in [14] was “inactive” in each case. Besides, in assay [8], the Potency was 48.3 µM (active) and inactive. Besides, the outcome in assay [20], in assay [15] and in assay [16] was inactive.

`Cc1ccc2c(c1N)C(=O)c1ccccc1C2=O`: the Potency in assay [1] was 43.3 µM (active); in assay [2] it was 3.03 µM (active) and 4.33 µM (active); in [3], 27.3 µM (active). The Potency entry in assay [4], in [5], in assay [7], in [8], in assay [9] and in assay [10] was “inactive” in each case. The Potency entry in assay [11], in assay [12], in [17], in assay [13] and in [14] was “inactive” each time. The call in assay [20] was inactive.

For the compound `COP(=S)(OC)Oc1ccc([N+](=O)[O-])cc1`, the Potency entry in assay [1], in [2], in assay [3], in assay [4], in assay [5] and in assay [7] was “inactive” throughout. In addition, the Potency entry in assay [8], in assay [9], in assay [10], in assay [11], in [12] and in assay [17] was “inactive” each time. The Potency result in assay [14] is “inactive”. The compound was classed as inactive in assay [15].
